28 compounds from ChEMBL document CHEMBL1157539, “Thousands of chemical starting points for antimalarial lead identification” (Nature, 2010) can be followed below.

Format in all cases: functional
In experiment [1] the test system is Plasmodium falciparum. In words: GSK_TCMDC: Inhibition of Plasmodium falciparum 3D7 in whole red blood cells, using parasite LDH activity as an index of growth. Test compounds present at 2uM.
In experiment [2] the test system is Plasmodium falciparum. In words: GSK_TCMDC: Inhibition of Plasmodium falciparum Dd2 in whole red blood cells, using parasite LDH activity as an index of growth. Test compounds present at 2uM.
For experiment [3], the system named is HepG2. The experiment in a line: GSK_TCMDC: Percent inhibition of human HepG2 cell line. Test compounds present at 10uM.

For `COc1ccc(CN2CCC(N3CC(c4ccccc4)(c4ccccc4)OCC3=O)C2)c(O)c1.O=C(O)C(F)(F)F` (centres undefined), the Inhibition in experiment [1] was 96%; in experiment [2], 27%; in experiment [3], 10%.
The corresponding values for `Cc1sc2cc(Cl)cc(Cl)c2c1S(=O)(=O)Nc1ccc2nccc(N3CCNCC3)c2c1.Cl` are 100%, 99% and 24%.
As to `CCCCCN1CCCN(Cc2cccc(NC(=O)c3ccc(-c4ccccc4)cc3)c2)CC1.O=C(O)C(F)(F)F`, the Inhibition in experiment [1] amounted to 95%; in experiment [2], 15%; in experiment [3] it was 23%.
The matching figures for `Cc1cc(N(C)C)nc(Nc2ccc(NS(=O)(=O)c3ccccc3)cc2)n1`: 92%, 11% and 0%.
The corresponding values for `O=C(CCCCCNC(=O)c1ccc(O)c(-c2ccc(Cl)c(Cl)c2)c1)NC1CCCc2ccccc21` (centres undefined) are 97%, 13% and 0%.
The corresponding values for `CC(C)(C)NS(=O)(=O)c1cc(C(=O)N2CCC(CCN3CCC(C(=O)c4ccc(F)cc4)CC3)(c3cccc(F)c3)CC2)c(Cl)cc1F` are 99%, 99% and 0%.
`Cl.NOCCCCOc1ccc(Cl)cc1`: the results for the Inhibition in experiment [1], in experiment [2] and in experiment [3] were 98%, 0% and 2%, respectively.
The corresponding values for `COc1ccccc1CCNc1nc(C)cc(N[C@@H](CC(C)C)C(=O)NCc2cccc(F)c2)n1.O=C(O)C(F)(F)F` are 94%, 79% and 20%.
`COc1cc2nc(N3CCN(C(=O)c4c(Cl)nsc4-c4ccccc4Cl)CC3)nc(N)c2cc1OC.O=C(O)C(F)(F)F`: the Inhibition in experiment [1] amounted to 100%; in experiment [2], 100%; in experiment [3] it was 57%.
With `CN1CCCN(Cc2ccc(-c3cccc(NC(=O)c4ccc(Cl)cc4)c3)cc2)CC1.O=C(O)C(F)(F)F`, the results for the Inhibition in experiment [1], in experiment [2] and in experiment [3] were 98%, 50% and 34%, respectively.
Regarding `COc1ccc2nc(C)cc(Nc3ccc(Cl)cc3)c2c1`, the values for the Inhibition in experiment [1], in experiment [2] and in experiment [3] were 89%, 3% and 10%, respectively.
The corresponding values for `CC(C)CCN1CCCN(Cc2ccc(C(=O)NCc3ccc(Cl)cc3)cc2)CC1.O=C(O)C(F)(F)F` are 84%, 0% and 16%.
The corresponding values for `Cl.O=c1cc(NCCCNCc2csc(Br)c2Sc2ccc(Cl)cc2)[nH]c2ccccc12` are 95%, 83% and 5%.
The corresponding values for `Cl.O=C(C=Cc1ccc(C(=O)Nc2ccc(C3=NCCN3)cc2)cc1)Nc1ccc(C2=NCCN2)cc1` are 97%, 100% and 0%.
`N#Cc1cc(C(=O)c2cc(Cl)ccc2O)cn(-c2cccc(C(F)(F)F)c2)c1=O`: the Inhibition in experiment [1] turned out to be 87%; in experiment [2] it was 7%; in experiment [3], 0%.
The corresponding values for `CCn1c(Sc2ccc([N+](=O)[O-])c(C#N)c2)nnc1-c1ccc(Cl)cc1` are 93%, 7% and 2%.
On to `Cc1cccc2nc(-c3ccc(-c4ccc(CN5CCC(N)C5)cc4)s3)[nH]c12.O=C(O)C(F)(F)F` (centres undefined), for which the figures for the Inhibition in experiment [1], in experiment [2] and in experiment [3] were 100%, 98% and 21%, respectively.
For `Cc1cc(N)c2cc(NC(=O)c3cc(C(F)(F)F)cc(C(F)(F)F)c3)ccc2n1.Cl`, the Inhibition in experiment [1] stood at 100%; in experiment [2], 99%; in experiment [3], 100%.
Turning to `Cc1cccc2nc(-c3ccc(-c4ccc(CNCc5cnn(-c6ccccc6)n5)cc4)cc3)[nH]c12.O=C(O)C(F)(F)F`, the Inhibition came out at 100% in experiment [1], 99% in experiment [2] and 35% in experiment [3].
The matching figures for `COc1ccc(N2CCN(CCCCNC(=O)c3ccc(NC(=O)c4ccc(Cl)cc4)cc3)CC2)c(C)c1`: 100%, 51% and 42%.
The matching figures for `CCOc1cc2ncnc(Nc3ccc(OCc4c(F)cccc4F)c(OC)c3)c2cc1OCC.Cl`: 96%, 60% and 7%.
The matching figures for `CC(C)N(CC(=O)c1ccc(O)c(C(=O)O)c1)Cc1ccccc1.Cl`: 97%, 26% and 0%.
In the case of `O=C(NCc1ccc(C(=O)NC2CCCCCC2)cc1)c1ccc(O)c(-c2ccc(Cl)c(Cl)c2)c1`, the Inhibition is reported as 83% in experiment [1], 21% in experiment [2] and 0% in experiment [3].
The matching figures for `Cl.O=C(NC1CCC(N2CCN(c3cccc4[nH]ccc34)CC2)CC1)c1cc2cccnc2[nH]1` (centres undefined): 99%, 85% and 9%.
The corresponding values for `CC(=O)N1c2ccccc2C(C)=CC1(C)C` are 97%, 11% and 3%.
As to `O=C(Nc1ccccc1-c1ccccc1)C1CCCN1C(=O)Nc1ccc(Cl)cc1` (centres undefined), the Inhibition in experiment [1] stood at 96%; in experiment [2], 90%; in experiment [3], 0%.
For `CC(C)C[C@H](NC(=O)c1ccc(OCCN2CCOCC2)cc1)C(=O)N[C@H](/C=N/N1CCN(C)C1=O)CCc1ccccc1`, the figures for the Inhibition in experiment [1], in experiment [2] and in experiment [3] were 90%, 65% and 3%, respectively.
As to `COc1cc2c(cc1C(F)(F)F)N(C(=O)Nc1cc(Br)cc(-c3cccnc3)c1)CC2`, the values for the Inhibition in experiment [1], in experiment [2] and in experiment [3] were 96%, 34% and 8%, respectively.
